We go through 24 compounds from PubChem BioAssay AID493170 (National Center for Advancing Translational Sciences (NCATS), 2011).

Records with an inconclusive call do not appear. Unmarked numbers belong to inactive results. The source made the active and inactive calls. Calls come from the whole dose curve; as a rule, active = well fitted inhibition curve with a large enough effect; inconclusive = small, poorly fitted or top-dose-only effect, or effect the other way; inactive = flat fitted curve, though single readings scatter.
% is set by controls: 0 for no effect and ±100 for the full control effect; potency is the fitted concentration of half-maximal effect.

Ubiquitin carboxyl-terminal hydrolase 2 (Homo sapiens), sequence (O75604 whole entry, looked up): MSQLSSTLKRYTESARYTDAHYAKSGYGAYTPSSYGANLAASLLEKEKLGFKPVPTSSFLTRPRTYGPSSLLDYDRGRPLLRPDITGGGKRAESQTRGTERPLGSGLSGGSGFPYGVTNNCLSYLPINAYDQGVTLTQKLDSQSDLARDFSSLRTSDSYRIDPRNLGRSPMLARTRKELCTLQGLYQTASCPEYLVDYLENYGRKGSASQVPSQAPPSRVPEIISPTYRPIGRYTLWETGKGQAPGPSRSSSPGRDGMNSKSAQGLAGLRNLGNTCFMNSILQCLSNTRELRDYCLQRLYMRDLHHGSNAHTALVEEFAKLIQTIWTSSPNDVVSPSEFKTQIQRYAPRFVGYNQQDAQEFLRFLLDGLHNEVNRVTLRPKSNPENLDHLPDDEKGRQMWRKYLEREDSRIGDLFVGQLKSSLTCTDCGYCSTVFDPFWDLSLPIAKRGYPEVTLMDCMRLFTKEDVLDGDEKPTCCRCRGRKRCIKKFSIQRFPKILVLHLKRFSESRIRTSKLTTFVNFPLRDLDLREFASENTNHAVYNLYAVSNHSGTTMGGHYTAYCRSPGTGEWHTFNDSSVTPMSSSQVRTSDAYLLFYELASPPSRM

This experiment has as its target Ubiquitin carboxyl-terminal hydrolase 2 (Homo sapiens) (UniProt O75604). Kind of experiment: Ub-rhodamine 110 based assay for inhibitors Ubiquitin-specific Protease USP2a. Note: nearly all actives have a fitted effect of over 50% in size. The following applies: USP2a Ub-rhodamine110 cleavage, fluorescence; series mostly up to 38.3 µM; activity change, negative = inhibition: at the top concentration. The procedure, abridged:
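5 nM USP2a preincubated with compounds for 30 min at RT in 20 mM Tris-HCl pH 8.0, 2 mM CaCl2, 2 mM beta-mercaptoethanol, 0.05% CHAPS. Cleavage of 150 nM Ub-rhodamine 110 read kinetically (Ex 485/Em 531) for 7 min.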
In the case of `O=C(Nc1ccc(N2CCCC2)cc1)C(c1ccccc1)c1ccccc1`, the “activity change, negative = inhibition” value is -19.6%.

In the case of `NC(=O)C[C@@H]1N[C@]2(C(=O)Nc3ccccc32)[C@@H]2C(=O)N(c3cc(C(F)(F)F)ccc3Cl)C(=O)[C@H]12`, the “activity change, negative = inhibition” value is -1.09%.

For the compound `Cc1cc(C)n(C(=O)c2cccc(S(=O)(=O)N3CCCC3)c2)n1`, the “activity change, negative = inhibition” value was 2.63%.

In the case of `N#Cc1cccc(C(=O)N(CCc2ccccc2)Cc2cccs2)c1`, the “activity change, negative = inhibition” value is -2.85%.

With `Cc1ccc(S(=O)(=O)N2CCOCC2)cc1NC(=O)CN1C(=O)NC(C)(c2ccc(Cl)cc2Cl)C1=O` (centres undefined), the “activity change, negative = inhibition” value was -5.06%.

Take `O=C(COc1ccccc1)Nc1nnc(-c2ccc(Cl)s2)o1`: the “activity change, negative = inhibition” value was -14%.

For the compound `COc1ccc(-c2nc3cc(NC(=O)Cc4ccc(OC)c(OC)c4)ccc3o2)cc1`, the “activity change, negative = inhibition” value was 3.85%.

For `COc1ccc(/C=C2\SC(=O)N(CC(=O)Nc3cccc(C)c3)C2=O)cc1O`, the Potency is 8.91 µM (active).

On to `O=C(c1ccc(CS(=O)(=O)c2ccc(Br)cc2)o1)N1CCCC1`, for which the “activity change, negative = inhibition” value was -8.3%.

As to `O=c1[nH]c(=S)[nH]c2c1C(c1ccc(Br)cc1)c1c([nH]c(=S)[nH]c1=O)O2`, the Potency was 11.2 µM (active).

For `N=C1/C(=C\c2ccc(-c3cccc(Cl)c3)o2)C(=O)N=C2SC=C(c3ccccc3)N12`, the Potency was 11.2 µM (active).

As for `Cc1ccc(N2CN=c3s/c(=C\c4cccnc4)c(=O)n3C2)cc1`, the “activity change, negative = inhibition” value is 0.546%.

`O=C(/C(=N/N=C/c1ccc(O)c(O)c1O)c1ccccc1)c1ccccc1`: the Potency is 2.51 µM (active).

On to `CCC1SC2=NC(C)=C(C(=O)OCCOC)C(c3ccc(C(=O)OC)cc3)N2C1=O` (centres undefined), for which the “activity change, negative = inhibition” value is -8.2%.

`COc1ccc(-n2c(=S)[nH]c3cc(C(=O)NCc4ccc(F)cc4)ccc3c2=O)c(OC)c1`: the “activity change, negative = inhibition” value was -19.6%.

On to `COc1cccc(-n2c(SCc3cc(=O)oc4cc(O)c(O)cc34)nc3ccccc3c2=O)c1`, for which the Potency was 1.58 µM (active).

For the compound `O=C(NC(=S)N1CCCc2ccccc21)c1ccc([N+](=O)[O-])cc1`, the “activity change, negative = inhibition” value was -8.15%.

Take `Cc1[nH]c2ccccc2c1C(c1ccccn1)c1c(C)[nH]c2ccccc12`: the “activity change, negative = inhibition” value was -17%.

For the compound `O=C(O)c1cccc2c1C(=O)c1ccc(-c3ccc(F)cc3OCc3ccccc3)cc1S2(=O)=O`, the Potency is 11.2 µM (active).

On to `COc1ccc(CCN2CC(C#N)=C3c4cc(OC)c(OC)cc4CCN3C2)cc1OC`, for which the “activity change, negative = inhibition” value was -14.6%.

Take `O=C(Cc1cccs1)Nc1ccc(S(=O)(=O)N2CCCCC2)cc1`: the Potency is 7.94 µM (active).

Consider `O=C1NCC(CN(c2ccccc2)c2ccccc2)O1` (centres undefined), for which the “activity change, negative = inhibition” value is -0.749%.

For `FC(F)(F)c1cnc2c(c1)Nc1ccccc1S2`, the “activity change, negative = inhibition” value is 5.47%.

`CCCCC(OC(=O)c1cc2occc2n1C)C(=O)NCC1CCCO1` (centres undefined): the “activity change, negative = inhibition” value is -5.56%.
